Screening data from PubChem BioAssay.
This is a sample that favours compounds with a hit; in the whole collection about 2.6% have one here.
Cruzain inh noDet – cruzain (T. cruzi) inhibition without detergent; P25779; purified cruzain, Z-FR-AMC fluorescence, no detergent; Potency, µM, actives largely listed as inhibitors; 200,000 compounds, 2.3% hits; AID 1476; note: nearly all actives have a fitted effect of over 40% in size
Target sequence (P25779 123-467 limits assumed): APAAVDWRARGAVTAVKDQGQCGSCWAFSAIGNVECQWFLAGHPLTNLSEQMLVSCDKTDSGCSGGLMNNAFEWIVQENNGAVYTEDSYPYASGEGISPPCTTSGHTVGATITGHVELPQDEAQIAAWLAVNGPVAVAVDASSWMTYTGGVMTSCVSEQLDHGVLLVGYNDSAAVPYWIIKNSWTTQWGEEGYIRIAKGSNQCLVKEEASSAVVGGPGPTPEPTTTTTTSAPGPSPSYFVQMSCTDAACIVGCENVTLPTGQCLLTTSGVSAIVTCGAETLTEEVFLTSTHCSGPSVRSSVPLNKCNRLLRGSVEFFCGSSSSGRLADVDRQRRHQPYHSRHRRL
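Detergent-free condition (0.00005% Triton X-100) in acetate buffer pH 5.5 with DTT. 1.5 nM enzyme and compound were pre-mixed 15 min, then 2 uM Z-FR-AMC substrate added; reaction progress from fluorescence change between first and third reads (60 s).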
Cruzain inh Det – inhibitors of Trypanosoma cruzi cruzain with detergent; purified cruzain, Z-FR-AMC fluorescence, 0.01% Triton; Potency, µM, usual class: inhibitors; 200,000 compounds, 0.43% hits; note: nearly all actives have a fitted effect of over 40% in size
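Detergent-containing run (0.01% Triton X-100) in acetate buffer pH 5.5 with 5 mM DTT: enzyme at 1.5 nM final, 15 min compound preincubation at room temperature, then 2 uM Z-FR-AMC substrate. Activity taken as 60 s fluorescence increase at 360/450 nm.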
Each line names hits and unclear results; the compound was inactive in the other large screens; ! = not confirmed by another sample. Calls come from the whole dose curve; as a rule, active = well fitted curve in the direction sought with a large enough effect; inconclusive = small, poorly fitted or top-dose-only effect, or another doubt; inactive = no such curve, though single readings can be large; an effect the other way counts as inactive or inconclusive.

Cc1ccc(CCN2CC(C(=O)N3CCC4(CC3)OCCO4)CC2=O)cc1 (stereo unspecified)	none
O=C(Nc1ccc(O)c(-c2nc3ccccc3o2)c1)C1(c2ccccc2)CCCC1	Cruzain inh noDet 25.1µM
COCCn1c(=O)c(CCc2ccccc2)nc2cnc(Nc3cccc(OC)c3)nc21	none
O=C(CSc1ncnc2c1oc1ccccc12)Nc1cccc(Cl)c1	none
COc1ccc(OC)c(NC(=O)c2ccc(CN(c3cc(Cl)ccc3C)S(=O)(=O)c3ccccc3)cc2)c1	Cruzain inh noDet 10µM
COc1ccc(-c2ccc(=O)n(Cc3cc(=O)n4ccccc4n3)n2)cc1	none
COc1ccc(Oc2ncc3nc(C)c(=O)n(Cc4cccs4)c3n2)cc1	none
Cc1ccccc1OCC(=O)N(Cc1ccc(N(C)C)cc1)C1CCS(=O)(=O)C1 (stereo unspecified)	none
CC(C)COc1ccc(C(=O)Nc2scc(-c3ccc(Br)cc3)c2C(=O)OC(C)C)cc1	none
CCN1CC=C2C(C1)C(c1ccc(Cl)s1)C(C#N)=C(N)C2(C#N)C#N (stereo unspecified)	Cruzain inh noDet 25µM, Cruzain inh Det 25µM
COc1ccc(C2CC(c3ccccc3)=NN2C(=O)COC(=O)c2cccnc2Cl)cc1 (stereo unspecified)	none
CCc1sc(N(C(=O)Cc2ccccc2)c2cccc(F)c2)nc1-c1ccc(C)cc1	Cruzain inh noDet inconclusive
Cc1cc(C)cc(-n2c(SCC(=O)NCc3ccc(F)cc3)nc3c([nH]c4ccccc43)c2=O)c1	none
COc1cccc(-c2cc3nc(-c4ccccc4)cc(N4CCC5(CC4)OCCO5)n3n2)c1	Cruzain inh Det 28.2µM
O=C(O)c1ccc(/C=N/NC(=O)c2cc(-c3cccs3)nc3ccccc23)cc1	none
CCN(c1ccccc1C)S(=O)(=O)c1ccc(N2CCCCS2(=O)=O)cc1	none
O=C(CSc1nnc2c3ccccc3c3ccccc3c2n1)Nc1ccccc1	Cruzain inh noDet 4µM
CCOC(=O)c1sc(NC(=O)CSc2nncs2)c(C(=O)OCC)c1C	Cruzain inh noDet inconclusive
Cc1ccc2c(=O)cc(C(=O)N(Cc3ccc(C(C)(C)C)cc3)C3CCS(=O)(=O)C3)oc2c1 (stereo unspecified)	Cruzain inh noDet inconclusive
C[C@@]1(C(NC(=O)Cc2ccccc2)c2ccc(-c3ccccc3)cc2)C[C@H]1C1CCCCC1 (stereo partly specified)	none
Cc1cc(C)cc(NC(=O)CSc2nc3c(oc4ccccc43)c(=O)n2-c2ccccc2F)c1	Cruzain inh noDet 20µM
CC(=O)[C@H](CC(C)C)NC(=O)[C@@H](CC(C)C)NC(=O)[C@H](CC(C)C)NC(=O)OCc1ccccc1	Cruzain inh noDet 0.0126µM, Cruzain inh Det 0.0035µM
O=[N+]([O-])c1ccc(CCO)cc1	none
N#Cc1cccc(NC(=O)CSc2ccc3c4c(cccc24)C(=O)c2ccccc2-3)c1	Cruzain inh noDet 10µM
COc1ccc(/C=C2\SC(=O)N=C2N)cc1	Cruzain inh noDet 32µM
C=CCN1C(=O)CN=C1Nc1ccccc1	none
C[C@@H](C(=O)Nc1ccc2ccccc2c1)[C@@H]1C[C@@]1(C)[C@@H](NS(=O)(=O)c1ccc(-c2ccccc2)cc1)c1ccccc1	Cruzain inh noDet 3.2µM
COc1ccc(C(=O)Nc2ccc(C(=O)OCC(=O)c3cccc4ccccc34)cc2)cc1	Cruzain inh noDet 1.58µM
COc1ccccc1-c1nnc(NC(C)=O)s1	none
C=CCSc1nnc(-c2nnc(SCC=C)n2CC)n1CC	none
O=C(Cn1c2ccccc2c(=O)c2ccccc21)N/N=C/c1ccc(N2CCCC2)c([N+](=O)[O-])c1	Cruzain inh noDet inconclusive
O=C(/C=C/c1cccs1)Nc1ccc(N2CCOCC2)c(S(=O)(=O)Nc2cc(Cl)ccc2Cl)c1	Cruzain inh noDet 5µM
O=C1C2C(c3ccccc3)C=CC(c3ccccc3)C2C(=O)N1c1cccnc1 (stereo unspecified)	none
Cc1nn(-c2ccccc2)c(N2CCCC2)c1/C=N/NC(=O)c1cc2ccccc2cc1O	Cruzain inh noDet 15.8µM
CCOC(=O)N1CCN(C(=O)C2CCN(S(=O)(=O)c3cc(Cl)ccc3Cl)CC2)CC1	Cruzain inh noDet inconclusive
O=C(Nc1ccc(-c2nc3ccccc3s2)c(O)c1)c1ccc(Br)cc1	none
O=C(CSc1nc2ccccc2s1)NNC(=O)Nc1ccc(Cl)c(Cl)c1	Cruzain inh noDet inconclusive
Cc1cc(-c2ccc(C)c(S(=O)(=O)NC3CCCCC3)c2)on1	none
COc1ccc(Oc2ncc3nc(-c4ccccc4)c(=O)n(Cc4cccs4)c3n2)cc1	Cruzain inh noDet 25µM
Cc1cc(C(=O)CN2C(=O)NC(c3ccccc3)(c3ccccc3)C2=O)c(C)n1Cc1ccco1	Cruzain inh noDet inconclusive
COc1ccc(-c2c/c(=N\c3nc(-c4ccccc4)c(C)s3)c3ccccc3o2)cc1O	Cruzain inh noDet 10µM
CC1=CC(C)(C)Nc2ccccc21	Cruzain inh noDet 15.8µM!
O=C(COC(=O)c1cccc([N+](=O)[O-])c1)c1ccc(OCc2ccccc2)cc1	Cruzain inh noDet 25µM
O=C1OC(c2ccc3c(c2)OCO3)N(C(=O)c2ccc(Cl)c(Cl)c2)c2ccccc21 (stereo unspecified)	Cruzain inh noDet 31.6µM
CCN1CCN(C(=O)c2ccc3c(c2)N(Cc2cccc(Cl)c2)C(=O)c2ccccc2S3=O)CC1 (stereo unspecified)	none
O=C(Cn1c(=O)n(Cc2ccco2)c(=O)c2ccccc21)Nc1cccc(F)c1	none
CC(C)c1ccc(NC(=O)CSc2nc3c(c(=O)[nH]2)CCC3)cc1	Cruzain inh noDet 13µM
Cc1ccc(NS(=O)(=O)c2ccc3c(c2)C(=O)c2ccccc2C3=O)c(C)c1	none
Cc1noc(C)c1CSc1nc2ccccc2c(=O)n1-c1ccc(Cl)cc1	Cruzain inh noDet 20µM
CC(C)(C)NC(=O)Cc1ccc(S(=O)(=O)N2CCCC2)s1	none
COc1ccc(N2C(=O)CSC23C(=O)N(Cc2cccc(C(F)(F)F)c2)c2ccccc23)cc1 (stereo unspecified)	none
COc1ccccc1C(=O)Nc1sc2c(c1C(=O)NCc1ccco1)CCCC2	Cruzain inh noDet 7.94µM
C=CCn1c(O)c(N=NC(=O)OC(C)(C)C)c2ccccc21	none
Cc1ccc(C2=N/C(=C\N3CCCCC3)C(=O)O2)cc1	none
Cn1ccc2cc(NC(=O)Nc3cccnc3)ccc21	Cruzain inh noDet inconclusive
COc1ccc(-c2nn3c(-c4ccccc4)nnc3c3ccccc23)cc1	none
Cc1nn(-c2ccccc2)c(C)c1/C=N/Nc1nc2ccccc2[nH]1	Cruzain inh noDet 25.1µM, Cruzain inh Det inconclusive
Cc1c(NC(=O)c2ccc(-c3cccc([N+](=O)[O-])c3)o2)cccc1-c1nc2cc(Cl)ccc2o1	Cruzain inh noDet 3.2µM
Cn1c(SCC(=O)Nc2ccccc2)nnc1-c1ccccc1	none
C/C(=N\N=C1/NC(=O)C(C)S1)c1ccc([N+](=O)[O-])cc1 (stereo unspecified)	Cruzain inh noDet 16µM, Cruzain inh Det 25µM
CCc1ccc(C(=O)COC(=O)C(NC(=O)C2CCC(C)CC2)C(C)C)cc1 (stereo unspecified)	none
O=C(COC(=O)c1ccc2c(c1)C(=O)N(c1cccc3ncccc13)C2=O)c1ccc(Cl)cc1	Cruzain inh noDet inconclusive
CCOc1ccc(NC(=O)CSc2nc(C)c(C(=O)Nc3ccccc3)c(-c3ccc(Cl)cc3)c2C#N)cc1	none
CC(=O)NC(CC(C)C)C(=O)NC(Cc1ccccc1)C(N)=O (stereo unspecified)	none
Cc1cc(NC(=O)CSc2nc3c([nH]c4ccccc43)c(=O)n2-c2ccccc2F)no1	none
O=C(CNc1ccc2c(c1)OCO2)N/N=C\c1cn(Cc2ccccc2)c2ccccc12	Cruzain inh noDet 12.6µM
